# According to PubChem BioAssay (NCATS):
# Records with an inconclusive call do not appear. A call without a number means that no potency is given here. Activity calls are given as the source filed them. Calls follow the shape of the dose curve; as a rule, active = well fitted curve in the direction sought with a large enough effect; inconclusive = small, poorly fitted or top-dose-only effect, or another doubt; inactive = no such curve, though single readings can be large; an effect the other way counts as inactive or inconclusive.
# How the values were obtained:
# [1] = qHTS of pediatric cancer cell lines to identify multiple opportunities for drug repurposing: Primary screen for LAN-5 cells (AID 1347100); details: LAN-5 neuroblastoma viability, CellTiter-Glo luminescence, 48 h; series mostly up to 46 µM; also: potency is read from the fitted curve at half-maximal effect
# Procedure, shortened: (§1)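 Viability after 48 h compound treatment at 37C, 500-1,000 cells/well, read as ATP luminescence with CellTiter-Glo. Primary screens used 11-point (MIPE, 0.78 nM-46 µM) or 8-point (NPC, 0.59 nM-46 µM) final concentrations; follow-up screens used 11-point dilutions.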
# [2] = qHTS of pediatric cancer cell lines to identify multiple opportunities for drug repurposing: Primary screen for BT-12 cells (AID 1347101); details: BT-12 viability, CellTiter-Glo luminescence, 48 h; series mostly up to 57.3 µM; also: nearly all actives have a fitted effect of over 25% in size; also: potency is read from the fitted curve at half-maximal effect
# Procedure, shortened: (§2)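 Cells (500-1,000/well) rested 5 h, then received compounds for 48 h; metabolically active cells were measured by CellTiter-Glo luminescence. Final concentrations spanned up to 46 µM (MIPE, 11-point) or 0.59 nM-46 µM (NPC, 8-point) in primary screens, 11-point in follow-ups.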
# [3] = qHTS of pediatric cancer cell lines to identify multiple opportunities for drug repurposing: Primary screen for Rh18 cells (AID 1347102); details: Rh18 rhabdomyosarcoma viability, CellTiter-Glo luminescence, 48 h; series mostly up to 46 µM; also: nearly all actives have a fitted effect of over 65% in size; also: potency is read from the fitted curve at half-maximal effect
# Procedure, shortened: as §1
# [4] = qHTS of pediatric cancer cell lines to identify multiple opportunities for drug repurposing: Primary screen for OHS-50 cells (AID 1347103); details: OHS-50 osteosarcoma viability, CellTiter-Glo luminescence, 48 h; series mostly up to 57.3 µM; also: nearly all actives have a fitted effect of over 40% in size; also: potency is read from the fitted curve at half-maximal effect
# Procedure, shortened: as §2
# [5] = qHTS of pediatric cancer cell lines to identify multiple opportunities for drug repurposing: Primary screen for MG 63 (6-TG R) cells (AID 1347105); details: MG 63 (6-TG R) viability, CellTiter-Glo, 48 h; series mostly up to 46 µM; also: nearly all actives have a fitted effect of over 50% in size; also: potency is read from the fitted curve at half-maximal effect
# Procedure, shortened: (§3)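 Quantitative HTS format: each compound titrated (MIPE 11 points from 0.78 nM, NPC 8 points from 0.59 nM) onto cells plated 5 hours earlier. After 48 h at 37 degrees C, CellTiter-Glo luminescence was recorded.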
# [6] = qHTS of pediatric cancer cell lines to identify multiple opportunities for drug repurposing: Primary screen for control Hh wild type fibroblast cells (AID 1347106); details: Hh wild-type fibroblast viability, CellTiter-Glo luminescence, 48 h; series mostly up to 46 µM;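 also: a drop in luminescence marks cytotoxicity and a rise apparent proliferation; nearly all actives have a fitted effect of over 55% in size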
# Procedure, shortened: as §1
# [7] = qHTS of pediatric cancer cell lines to identify multiple opportunities for drug repurposing: Primary screen for Rh30 cells (AID 1347107); details: Rh30 rhabdomyosarcoma viability, CellTiter-Glo luminescence, 48 h; series mostly up to 46 µM; also: nearly all actives have a fitted effect of over 75% in size; also: potency is read from the fitted curve at half-maximal effect
# Procedure, shortened: as §1
# [8] = qHTS of pediatric cancer cell lines to identify multiple opportunities for drug repurposing: Primary screen for Rh41 cells (AID 1347108); details: Rh41 rhabdomyosarcoma viability, CellTiter-Glo luminescence, 48 h; series mostly up to 46 µM; also: nearly all actives have a fitted effect of over 70% in size; also: potency is read from the fitted curve at half-maximal effect
# Procedure, shortened: as §3
# [9] = qHTS of pediatric cancer cell lines to identify multiple opportunities for drug repurposing: Primary screen for RD cells (AID 1347104); details: RD rhabdomyosarcoma viability, CellTiter-Glo luminescence, 48 h; series mostly up to 46 µM; also: nearly all actives have a fitted effect of over 55% in size; also: potency is read from the fitted curve at half-maximal effect
# Procedure, shortened: as §3
# [10] = qHTS of pediatric cancer cell lines to identify multiple opportunities for drug repurposing: Confirmatory screen for A673 cells (AID 1347110); details: A673 Ewing sarcoma cell viability; series mostly up to 45.9 µM; also: nearly all actives have a fitted effect of over 65% in size; also: potency is read from the fitted curve at half-maximal effect
# Procedure, shortened: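 qHTS titration format: primary MIPE 0.78 nM-46 µM (11 pts), NPC 0.59 nM-46 µM; confirmation 11 pts. 48 h, CTG luminescence.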
# [11] = qHTS of pediatric cancer cell lines to identify multiple opportunities for drug repurposing: Confirmatory screen for DAOY cells (AID 1347114); details: DAOY medulloblastoma cells viability, cytotoxicity qHTS; series mostly up to 45.9 µM; also: nearly all actives have a fitted effect of over 65% in size
# Procedure, shortened: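 Viability measured as metabolically active cells via CellTiter-Glo luminescence following 48 hours of compound exposure, 11-point dilutions in confirmatory testing. 500-1,000 cells/well plated 5 hours before dosing; controls were DMSO and 2.3 µM bortezomib.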
# [12] = qHTS of pediatric cancer cell lines to identify multiple opportunities for drug repurposing: Confirmatory screen for NB-EBc1 cells (AID 1347115); details: NB-EBc1 neuroblastoma cells, viability (cytotoxicity); series mostly up to 45.9 µM; also: nearly all actives have a fitted effect of over 45% in size
# Procedure, shortened: as §1
# [13] = qHTS of pediatric cancer cell lines to identify multiple opportunities for drug repurposing: Confirmatory screen for TC32 cells (AID 1347118); details: TC32 Ewing sarcoma cells viability qHTS; series mostly up to 45.9 µM; also: nearly all actives have a fitted effect of over 65% in size; also: potency is read from the fitted curve at half-maximal effect
# Procedure, shortened: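 qHTS, TC32, 48 h drug treatment, CellTiter-Glo luminescence as a proxy for metabolically active cells; primary top concentration 46 µM (MIPE 11-pt, NPC 8-pt); confirmatory 11-pt.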
# [14] = qHTS of pediatric cancer cell lines to identify multiple opportunities for drug repurposing: Confirmatory screen for MG 63 (6-TG R) cells (AID 1347119); details: MG-63 (6-TG resistant) osteosarcoma viability; series mostly up to 45.9 µM; also: nearly all actives have a fitted effect of over 55% in size
# Procedure, shortened: as §1
# [15] = qHTS of pediatric cancer cell lines to identify multiple opportunities for drug repurposing: Confirmatory screen for control Hh wild type fibroblast cells (AID 1347121); details: viability qHTS; series mostly up to 45.9 µM; also: nearly all actives have a fitted effect of over 70% in size; also: potency is read from the fitted curve at half-maximal effect
# Procedure, shortened: as §1
# [16] = qHTS of pediatric cancer cell lines to identify multiple opportunities for drug repurposing: Confirmatory screen for NB1643 cells (AID 1347109); details: NB1643 neuroblastoma cell viability; series mostly up to 45.9 µM; also: potency is read from the fitted curve at half-maximal effect; nearly all actives have a fitted effect of over 45% in size
# Procedure, shortened: as §1
# [17] = qHTS of pediatric cancer cell lines to identify multiple opportunities for drug repurposing: Confirmatory screen for SK-N-MC cells (AID 1347111); details: SK-N-MC cell viability; series mostly up to 45.9 µM;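 also: potency is read from the fitted curve at half-maximal effect; cells exposed to compound for 48 h before the readout; nearly all actives have a fitted effect of over 70% in size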
# Procedure, shortened: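 SK-N-MC cells at 500-1,000 cells/well in growth media were pre-incubated 5 h, then exposed to compounds at 11-point dilutions for 48 h at 37 degrees C, 5% CO2. Viability was read as CellTiter-Glo luminescence.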
# [18] = qHTS of pediatric cancer cell lines to identify multiple opportunities for drug repurposing: Confirmatory screen for LAN-5 cells (AID 1347113); details: LAN-5 neuroblastoma cell viability; series mostly up to 45.9 µM
# Procedure, shortened: as §1
# [19] = qHTS of pediatric cancer cell lines to identify multiple opportunities for drug repurposing: Confirmatory screen for BT-37 cells (AID 1347117); details: BT-37 pediatric cancer cells, viability; series mostly up to 45.9 µM; also: potency is read from the fitted curve at half-maximal effect; nearly all actives have a fitted effect of over 55% in size
# Procedure, shortened: as §1
compound,measurement,setting,value
COc1cccc(OC)c1-c1cc(C(=O)NC2(C(=O)O)C3CC4CC(C3)CC2C4)nn1-c1ccnc2cc(Cl)ccc12 (centres undefined),Potency,[1],inactive
same,Potency,[2],inactive
same,Potency,[3],inactive
same,Potency,[4],inactive
same,Potency,[5],inactive
same,Potency,[6],inactive
same,Potency,[7],inactive
same,Potency,[8],inactive
CN(C)c1nc(Cc2ccc(NC(=O)c3ccc(C(F)(F)F)cc3)cc2)nc(N(C)C)c1CC(=O)O,Potency,[1],inactive
same,Potency,[2],inactive
same,Potency,[3],inactive
same,Potency,[4],inactive
same,Potency,[5],inactive
same,Potency,[6],inactive
same,Potency,[7],inactive
same,Potency,[8],inactive
Nc1ncnc2c1c(-c1cccc(OCc3ccccc3)c1)cn2C1CC(CN2CCC2)C1 (centres undefined),Potency,[1],4.69 µM (active)
same,Potency,[2],inactive
same,Potency,[3],inactive
same,Potency,[4],0.968 µM (active)
same,Potency,[6],inactive
same,Potency,[8],2.96 µM (active)
N#Cc1c(N(CC(=O)O)CC(=O)O)sc(C(=O)O)c1CC(=O)O,Potency,[1],inactive
same,Potency,[2],inactive
same,Potency,[3],inactive
same,Potency,[4],inactive
same,Potency,[5],inactive
same,Potency,[6],inactive
same,Potency,[7],inactive
same,Potency,[8],inactive
COc1ccc(CCC(=O)Nc2nc3ccc(Cl)cc3s2)cc1OC,Potency,[1],inactive
same,Potency,[2],inactive
same,Potency,[3],inactive
same,Potency,[9],inactive
same,Potency,[5],inactive
same,Potency,[6],inactive
CC(C)CN(C[C@@H](O)[C@H](Cc1ccccc1)NC(=O)O[C@H]1CO[C@H]2OCC[C@H]21)S(=O)(=O)c1ccc(N)cc1,Potency,[1],18.7 µM (active)
same,Potency,[2],3.85 µM (active)
same,Potency,[3],inactive
same,Potency,[4],12.2 µM (active)
same,Potency,[9],14.8 µM (active)
same,Potency,[6],inactive
same,Potency,[10],inactive
same,Potency,[11],inactive
same,Potency,[12],inactive
same,Potency,[13],inactive
same,Potency,[14],inactive
same,Potency,[15],inactive
C[C@H]1O[C@@H](n2cc(F)c(=O)[nH]c2=O)[C@H](O)[C@H]1O,Potency,[1],13.2 µM (active)
same,Potency,[2],27.3 µM (active)
same,Potency,[3],inactive
same,Potency,[4],inactive
same,Potency,[6],inactive
Cc1[nH]c(C=C2C(=O)Nc3ccc(S(=O)(=O)N(C)c4cccc(Cl)c4)cc32)c(C)c1C(=O)N1CCN(C)CC1,Potency,[1],9.35 µM (active)
same,Potency,[2],17.2 µM (active)
same,Potency,[3],23.5 µM (active)
same,Potency,[4],19.3 µM (active)
same,Potency,[6],inactive
same,Potency,[7],18.7 µM (active)
Nc1ncnc2c1ncn2[C@@H]1O[C@H](CO)[C@@H](O)[C@@H]1O,Potency,[1],1.48 µM (active)
same,Potency,[2],6.11 µM (active)
same,Potency,[3],1.87 µM (active)
same,Potency,[4],3.85 µM (active)
same,Potency,[5],3.72 µM (active)
same,Potency,[6],inactive
same,Potency,[8],2.35 µM (active)
same,Potency,[16],14.7 µM (active)
same,Potency,[10],inactive
same,Potency,[17],8.27 µM (active)
same,Potency,[18],13.1 µM (active)
same,Potency,[11],inactive
same,Potency,[19],14.7 µM (active)
same,Potency,[13],7.37 µM (active)
OC[C@H]1O[C@@H](O[C@H]2[C@@H](O)[C@@](O)(CO)O[C@@H]2CO)[C@H](O)[C@@H](O)[C@@H]1O,Potency,[1],inactive
same,Potency,[2],inactive
same,Potency,[3],inactive
same,Potency,[4],inactive
same,Potency,[5],inactive
same,Potency,[6],inactive
same,Potency,[7],inactive
same,Potency,[8],inactive
CC[C@H](C=C[C@@H](C)[C@H]1CC[C@H]2[C@@H]3CC=C4C[C@@H](O)CC[C@]4(C)[C@@H]3CC[C@]12C)C(C)C,Potency,[1],inactive
same,Potency,[2],inactive
same,Potency,[3],inactive
same,Potency,[4],inactive
same,Potency,[9],inactive
same,Potency,[6],inactive
same,Potency,[7],inactive
same,Potency,[8],inactive
CC[C@H](CC#N)OC(=O)N[C@@H](C)c1cccc(NC(=O)Nc2ccc(-c3cnco3)c(OC)c2)c1,Potency,[1],0.662 µM (active)
same,Potency,[2],0.611 µM (active)
same,Potency,[3],inactive
same,Potency,[4],7.69 µM (active)
same,Potency,[8],inactive
Cc1cccc(Nc2nc(N[C@@H]3CCCC[C@H]3N)ncc2C(N)=O)c1,Potency,[1],18.7 µM (active)
same,Potency,[2],30.6 µM (active)
same,Potency,[3],20.9 µM (active)
same,Potency,[4],7.69 µM (active)
same,Potency,[5],14.8 µM (active)
same,Potency,[6],inactive
same,Potency,[8],11.8 µM (active)
Cc1cccc(-c2[nH]c(C(C)(C)C)nc2-c2ccc3c(c2)OCO3)n1,Potency,[1],4.18 µM (active)
same,Potency,[2],7.69 µM (active)
same,Potency,[3],inactive
same,Potency,[4],2.73 µM (active)
same,Potency,[5],inactive
same,Potency,[7],inactive
same,Potency,[8],1.18 µM (active)
same,Potency,[10],13.1 µM (active)
same,Potency,[17],7.37 µM (active)
same,Potency,[18],2.61 µM (active)
same,Potency,[19],8.27 µM (active)
same,Potency,[13],7.37 µM (active)
same,Potency,[15],8.27 µM (active)
Cn1cc(-c2ccc3nnc(Sc4ccc5ncccc5c4)n3n2)cn1,Potency,[1],inactive
same,Potency,[2],inactive
same,Potency,[3],inactive
same,Potency,[4],inactive
same,Potency,[6],inactive
CC(C)CNc1ccnc(NCc2csc(-c3ccccc3)n2)n1,Potency,[1],14.8 µM (active)
same,Potency,[2],6.85 µM (active)
same,Potency,[3],23.5 µM (active)
same,Potency,[4],6.11 µM (active)
same,Potency,[9],29.6 µM (active)
same,Potency,[6],inactive
same,Potency,[7],inactive
CCCCN(CCCC)CC(O)c1cc(Cl)cc2c1-c1ccc(Cl)cc1C2=Cc1ccc(Cl)cc1 (centres undefined),Potency,[1],inactive
same,Potency,[2],inactive
same,Potency,[3],inactive
same,Potency,[4],inactive
same,Potency,[5],inactive
same,Potency,[6],inactive
same,Potency,[7],inactive
same,Potency,[8],inactive
